# Measured values taken from PubChem BioAssay (Tox21).
# Inconclusive results are not listed. Where a call stands in place of a potency, no number is given. Unmarked numbers belong to inactive results. Active and inactive are the calls of the source. Unless noted, calls come from the whole dose curve; as a rule, active = well fitted curve in the direction sought with a large enough effect in the repeat runs; inconclusive = weak or mixed curves; inactive = no such curve, though single readings can be large; an effect the other way counts as inactive or inconclusive.
# Legend:
# [1] = qHTS assay to identify small molecule antagonists of the estrogen related receptor (ERR) signaling pathway from Tox21 library - cell viability counter screen (AID 1224834); settings: ERR reporter cells viability, CellTiter-Fluor, 17.5 h; series mostly up to 92.4 µM; note: nearly all actives have a fitted effect of over 30% in size; note: potency is the fitted concentration of half-maximal effect
# Procedure, shortened: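 ERR reporter cells were plated 6 h before compound addition, then exposed to test compounds in DMSO for 17.5 h at 37 C. Viability was read as CellTiter-Fluor fluorescence after a 30-minute incubation at 37 C.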
# [2] = target: Luciferin 4-monooxygenase (Photinus pyralis) (UniProt P08659); assay: qHTS assay to identify small molecule inhibitors of firefly luciferase (AID 1224835); note: nearly all actives have a fitted effect of over 25% in size; note: potency is the fitted concentration of half-maximal effect; settings: purified P. pyralis luciferase, luminescence inhibition; series mostly up to 115 µM
# Luciferin 4-monooxygenase (Photinus pyralis), sequence (P08659 whole entry, looked up): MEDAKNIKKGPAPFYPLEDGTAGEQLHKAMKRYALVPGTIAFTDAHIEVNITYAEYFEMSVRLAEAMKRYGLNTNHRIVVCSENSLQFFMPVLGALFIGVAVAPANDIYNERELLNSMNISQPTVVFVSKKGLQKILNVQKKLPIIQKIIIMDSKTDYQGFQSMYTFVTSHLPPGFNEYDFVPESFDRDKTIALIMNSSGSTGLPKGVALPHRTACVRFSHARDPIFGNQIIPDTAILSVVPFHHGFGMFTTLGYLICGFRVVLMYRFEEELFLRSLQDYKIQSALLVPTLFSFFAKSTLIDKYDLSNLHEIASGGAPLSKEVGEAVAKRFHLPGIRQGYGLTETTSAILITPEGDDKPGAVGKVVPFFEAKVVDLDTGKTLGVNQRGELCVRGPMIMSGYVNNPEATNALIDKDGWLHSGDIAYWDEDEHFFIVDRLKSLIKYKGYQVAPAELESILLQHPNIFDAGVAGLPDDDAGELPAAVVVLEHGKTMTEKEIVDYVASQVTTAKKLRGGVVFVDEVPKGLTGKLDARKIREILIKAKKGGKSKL
# Procedure, shortened: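 Inhibition of purified Photinus luciferase is measured by luminescence. Substrate levels (D-luciferin, ATP) sit at their KM values. Each compound is tested in a concentration series.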
# [3] = qHTS assay to identify small molecule agonists of the constitutive androstane receptor (CAR) signaling pathway - cell viability counter screen (AID 1224836); settings: HepG2-CYP2B6-hCAR viability, CellTiter-Fluor, 23 h, PK11195 added to every well; series mostly up to 92.4 µM; note: nearly all actives have a fitted effect of over 45% in size; note: potency is the fitted concentration of half-maximal effect
# Procedure, shortened: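 Compound titrations (15 concentrations) went onto HepG2-CYP2B6-hCAR cells 4 h after seeding, alongside PK11195 at a final 0.75 uM; a 23 h, 37 C/5% CO2 incubation preceded CellTiter-Fluor viability measurement.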
# [4] = qHTS assay to identify small molecule antagonists of the constitutive androstane receptor (CAR) signaling pathway - cell viability counter screen (AID 1224837); settings: HepG2-CYP2B6-hCAR viability, CellTiter-Fluor, 23 h, co-treated with 50 nM CITCO; series mostly up to 92.4 µM; note: nearly all actives have a fitted effect of over 45% in size; note: potency is the fitted concentration of half-maximal effect
# Procedure, shortened: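 HepG2 cells stably expressing hCAR and a CYP2B6-2.2kb reporter were plated and pre-incubated 4 hr at 37 C/5% CO2, then given compounds at 15 concentrations plus 50 nM CITCO (final). After 23 hr, viability was read by CellTiter-Fluor fluorescence.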
# [5] = target: Nuclear receptor subfamily 1 group I member 3 (Homo sapiens) (UniProt Q14994); assay: qHTS assay to identify small molecule antagonists of the constitutive androstane receptor (CAR) signaling pathway (AID 1224838); settings: HepG2-CYP2B6-hCAR luciferase, CITCO-stimulated, 24 h; series mostly up to 92.4 µM; note: nearly all actives have a fitted effect of over 40% in size; note: potency is the fitted concentration of half-maximal effect
# Nuclear receptor subfamily 1 group I member 3 (Homo sapiens), sequence (Q14994 whole entry, looked up): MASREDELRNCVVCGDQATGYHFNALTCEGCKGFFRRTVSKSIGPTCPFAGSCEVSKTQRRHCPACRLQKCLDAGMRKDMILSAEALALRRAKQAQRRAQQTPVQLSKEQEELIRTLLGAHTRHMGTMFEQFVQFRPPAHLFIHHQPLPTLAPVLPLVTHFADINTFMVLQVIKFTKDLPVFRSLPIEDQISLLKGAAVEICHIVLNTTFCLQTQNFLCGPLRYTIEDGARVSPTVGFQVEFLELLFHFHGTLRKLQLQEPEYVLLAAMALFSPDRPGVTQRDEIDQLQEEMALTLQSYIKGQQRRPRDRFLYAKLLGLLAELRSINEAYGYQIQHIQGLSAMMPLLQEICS
# Procedure, shortened: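 HepG2 cells stably co-transfected with hCAR and a CYP2B6-2.2kb luciferase reporter were seeded 4 h before compound addition at 15 concentrations. Cells were stimulated with 50 nM CITCO (final) for 24 h at 37 C; luciferase luminescence was then read.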
# [6] = target: Nuclear receptor subfamily 1 group I member 3 (Homo sapiens) (UniProt Q14994); assay: qHTS assay to identify small molecule agonists of the constitutive androstane receptor (CAR) signaling pathway (AID 1224839); settings: HepG2 hCAR CYP2B6-luciferase, agonist mode, 24 h; series mostly up to 92.4 µM;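 note: HepG2 cells stably carrying human CAR and a CYP2B6 luciferase reporter; nearly all actives have a fitted effect of over 15% in size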
# Procedure, shortened: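 In this screen, CAR-driven CYP2B6 promoter activity is measured by luminescence in HepG2-CYP2B6-hCAR cells after 24 h with test compounds and 0.75 uM PK11195 (final concentration).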
# [7] = qHTS assay to identify small molecule antagonists of the estrogen related receptor signaling pathway with the pleiotropic PPARgamma coactivator (PGC) from Tox21 10K library - cell viability counter screen (AID 1224840; active = well fitted cell-killing curve with a large enough effect in the repeat runs, not every such curve was filed as active; note: nearly all actives have a fitted effect of over 40% in size; note: potency is the fitted concentration of half-maximal effect); settings: PGC/ERR reporter cells viability, CellTiter-Fluor, 17.5 h; series mostly up to 92.4 µM
# Procedure, shortened: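 PGC/ERR cells were seeded at 2,000 cells/well and left 6 hours at 37 C/5% CO2 before pin-tool addition of compounds in DMSO. After 17.5 hours at 37 C, CellTiter-Fluor was added and fluorescence read 30 minutes later.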
# [8] = target: Thyrotropin receptor (Homo sapiens) (UniProt P16473); assay: qHTS assay to identify small molecule agonists of the thyroid stimulating hormone receptor (TSHR) signaling pathway (AID 1224843; calls by dose curve; note: nearly all actives have a fitted effect of over 45% in size; note: potency is the fitted concentration of half-maximal effect); settings: TSHR-HEK293 cells, cAMP HTRF, agonist mode, 30 min; series mostly up to 92.4 µM
# Thyrotropin receptor (Homo sapiens), sequence (P16473 whole entry, looked up): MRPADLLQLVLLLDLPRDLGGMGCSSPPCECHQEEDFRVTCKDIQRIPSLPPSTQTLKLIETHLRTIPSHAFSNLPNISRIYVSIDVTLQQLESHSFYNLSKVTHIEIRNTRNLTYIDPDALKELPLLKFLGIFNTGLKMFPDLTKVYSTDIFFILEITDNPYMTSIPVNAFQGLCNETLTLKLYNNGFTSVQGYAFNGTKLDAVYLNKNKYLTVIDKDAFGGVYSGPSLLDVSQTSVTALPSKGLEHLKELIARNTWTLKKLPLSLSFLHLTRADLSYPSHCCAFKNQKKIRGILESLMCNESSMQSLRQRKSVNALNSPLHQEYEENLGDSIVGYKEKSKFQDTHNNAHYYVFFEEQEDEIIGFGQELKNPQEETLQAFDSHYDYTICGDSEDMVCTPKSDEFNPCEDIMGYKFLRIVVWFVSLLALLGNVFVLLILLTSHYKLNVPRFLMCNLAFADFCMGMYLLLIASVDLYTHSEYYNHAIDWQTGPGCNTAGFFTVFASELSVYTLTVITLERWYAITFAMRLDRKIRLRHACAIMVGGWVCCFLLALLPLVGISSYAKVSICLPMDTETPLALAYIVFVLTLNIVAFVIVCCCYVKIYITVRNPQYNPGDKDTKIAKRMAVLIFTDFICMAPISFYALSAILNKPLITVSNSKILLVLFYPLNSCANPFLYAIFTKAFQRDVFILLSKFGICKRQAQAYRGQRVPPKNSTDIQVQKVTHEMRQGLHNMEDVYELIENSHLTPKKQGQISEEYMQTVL
# Procedure, shortened: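 Screening of the Tox21 10K collection used HEK293 cells engineered with TSHR at 800 cells per well. After a 30-min room-temperature compound exposure, HTRF cAMP reagents were added and fluorescence recorded 1 h later.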
# [9] = qHTS assay to identify small molecule agonists of the hypoxia (HIF-1) signaling pathway - cell viability counter screen (AID 1224844; calls by dose curve; note: nearly all actives have a fitted effect of over 50% in size; note: potency is the fitted concentration of half-maximal effect); settings: HRE-bla ME-180 viability, CellTiter-Glo luminescence, 17 h; series mostly up to 76.8 µM
# Procedure, shortened: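 HRE-bla ME-180 cells in medium with 0.5% dialyzed FBS were preincubated 5 hrs at 37C, exposed to compounds for 17 hrs, then viability was read as CellTiter-Glo luminescence after 30 min at room temperature, in the reporter wells.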
# [10] = qHTS assay to identify small molecule agonists of the estrogen related receptor signaling pathway with the pleiotropic PPARgamma coactivator (PGC) from Tox21 10K library (AID 1224842); settings: PGC/ERR reporter cell line, luciferase ONE-Glo, 18 h; series mostly up to 92.4 µM; note: nearly all actives have a fitted effect of over 15% in size
# Procedure, shortened: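 Luminescence from One-Glo (30 min, room temperature) measured after PGC/ERR cells had 18 h at 37 C with pinned compound (23 nL in DMSO). Cells had been seeded at 2,000 per well and pre-incubated 6 h.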
# [11] = qHTS assay to identify small molecule agonists of H2AX (AID 1224845; active = well fitted activation curve with a large enough effect in the signal ratio in the repeat runs, not every such curve was filed as active; the % refers to the signal ratio; note: potency is the fitted concentration of half-maximal effect); settings: CHO-K1 phospho-H2AX Ser139 HTRF, 3 h; series mostly up to 154 µM
# Procedure, shortened: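 Phospho-H2AX Ser139 measured by HTRF (ex 320 nm; em 665 and 620 nm) after 24 hr antibody incubation. Compounds, 15 concentrations, 0.76% DMSO, were applied to CHO-K1 cells for 3hr at 37C before lysis.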
# [12] = qHTS assay to identify small molecule agonists of the hypoxia (HIF-1) signaling pathway (AID 1224846; active = well fitted activation curve with a large enough effect in the signal ratio in the repeat runs, not every such curve was filed as active; the % refers to the signal ratio); settings: HRE-bla ME-180 cells, beta-lactamase ratio, 17 h; series mostly up to 76.8 µM
# Procedure, shortened: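 HRE-bla ME-180 cells (beta-lactamase reporter under hypoxia response element) were plated at 2,000 cells/well in medium with 0.5% dialyzed FBS, rested 5 hrs, then given compounds in DMSO for 17 hrs at 37C, 5% CO2. Reporter induction was read with CCF4-AM FRET substrate.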
# [13] = qHTS assay to identify small molecule antagonists of the estrogen related receptor signaling pathway with the pleiotropic PPARgamma coactivator (PGC) from Tox21 10K library (AID 1224841; call rule not given here; note: actives are mostly falling curves and most rising ones were filed inactive; nearly all actives have a fitted effect of over 50% in size; note: potency is the fitted concentration of half-maximal effect); settings: PGC/ERR reporter cell line, ONE-Glo luciferase, 18 h; series mostly up to 92.4 µM
# Procedure, shortened: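 PGC/ERR reporter cells were seeded at 2,000 cells/well and held 6 hours at 37 C/5% CO2 before pin-tool addition of compounds in DMSO. After 18 hours at 37 C, One-Glo was added and luminescence read after 30 minutes at room temperature.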
smiles,measurement,setting,value
COCCC(=O)OC,Potency,[1],inactive
same,Potency,[2],inactive
same,Potency,[3],inactive
same,Potency,[4],inactive
same,Potency,[5],inactive
same,Potency,[6],inactive
same,Potency,[7],inactive
same,Potency,[8],inactive
same,Potency,[9],inactive
Cc1ccc(S(=O)(=O)C(I)I)cc1,Potency,[1],61.1 µM (active)
same,Potency,[2],39.9 µM (active)
same,Potency,[3],48.6 µM (active)
same,Potency,[4],34.4 µM (active)
same,Potency,[5],27.3 µM (active)
same,Potency,[6],inactive
same,Potency,[7],48.6 µM (active)
same,Potency,[10],inactive
same,Potency,[8],3.06 µM (active)
same,Potency,[9],13.8 µM (active)
same,Potency,[11],16 µM (active)
Cc1ccc(Cl)c(N)c1Cl,Potency,[1],inactive
same,Potency,[2],inactive
same,Potency,[3],inactive
same,Potency,[6],inactive
same,Potency,[7],inactive
same,Potency,[10],inactive
[Cl][Eu]([Cl])[Cl],Potency,[1],inactive
same,Potency,[2],31.7 µM (active)
same,Potency,[3],inactive
same,Potency,[4],inactive
same,Potency,[7],inactive
same,Potency,[9],inactive
same,Potency,[12],inactive
O=C1OCc2ccccc21,Potency,[1],inactive
same,Potency,[2],inactive
same,Potency,[3],inactive
same,Potency,[4],inactive
same,Potency,[5],inactive
same,Potency,[6],inactive
same,Potency,[7],inactive
same,Potency,[8],inactive
same,Potency,[9],inactive
same,Potency,[11],inactive
same,Potency,[12],inactive
CCOC=C(C(=O)OCC)C(=O)OCC,Potency,[1],inactive
same,Potency,[2],inactive
same,Potency,[3],inactive
same,Potency,[4],inactive
same,Potency,[5],inactive
same,Potency,[6],inactive
same,Potency,[7],inactive
same,Potency,[8],inactive
same,Potency,[9],inactive
same,Potency,[11],inactive
NCc1ccco1,Potency,[1],inactive
same,Potency,[2],inactive
same,Potency,[3],inactive
same,Potency,[4],inactive
same,Potency,[5],inactive
same,Potency,[6],inactive
same,Potency,[7],inactive
same,Potency,[8],inactive
same,Potency,[9],inactive
same,Potency,[11],inactive
Cc1ccc2n[nH]nc2c1,Potency,[1],inactive
same,Potency,[2],inactive
same,Potency,[3],inactive
same,Potency,[4],inactive
same,Potency,[7],inactive
same,Potency,[13],inactive
same,Potency,[10],inactive
same,Potency,[8],inactive
same,Potency,[9],inactive
same,Potency,[11],inactive
CCCC(C)C=O (centres undefined),Potency,[1],inactive
same,Potency,[2],inactive
same,Potency,[3],inactive
same,Potency,[5],inactive
same,Potency,[6],inactive
same,Potency,[7],inactive
same,Potency,[13],inactive
same,Potency,[10],inactive
same,Potency,[8],inactive
same,Potency,[9],inactive
same,Potency,[11],inactive
same,Potency,[12],inactive
N#Cc1nc(Cl)c(Cl)c(Cl)c1Cl,Potency,[1],27.3 µM (active)
same,Potency,[2],inactive
same,Potency,[3],43.3 µM (active)
same,Potency,[5],24.3 µM (active)
same,Potency,[6],inactive
same,Potency,[7],15.4 µM (active)
same,Potency,[13],12.2 µM (active)
same,Potency,[10],inactive
same,Potency,[8],34.4 µM (active)
same,Potency,[9],34.7 µM (active)
C=CC(=O)OCCOC1C2CCC1C1CC=CC12 (centres undefined),"viability change, negative = cytotoxic",[1],-4.69% [at 19 µM]
same,"activity change, negative = inhibition",[2],-9.04% [at 23.6 µM]
same,"viability change, negative = cytotoxic",[3],-2.57% [at 19 µM]
same,"activity change, negative = cytotoxicity",[4],-0.771% [at 19 µM]
same,"viability change, negative = cytotoxic",[7],-0.314% [at 19 µM]
same,activation,[8],-1.28% [at 19 µM]
same,"activity change, negative = cytotoxicity",[9],4.59% [at 15.8 µM]
same,activation (H2AX phosphorylation),[11],-0.772% [at 31.6 µM]
